Rows were chosen to be rich in hits. Some 9.5% of all compounds tested hit in one or more screens of this group.
SARS PLpro yeast = inhibitors of SARS-CoV papain-like protease in yeast. S. cerevisiae expressing SARS-CoV PLpro, growth rescue. AID 485353. Potency, µM (top dose mostly 32.9 µM), most hits filed as activators. hit rate 0.19% among 330,000; also: nearly all actives have a fitted effect of over 55% in size
NS1 function inh = influenza NS1 inhibition; Potency, µM (series often up to 46.1 µM); hit rate 0.4% among 270,000; AID 2326; also: actives are rising curves; nearly all actives have a fitted effect of over 50% in size
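In this qHTS, NS1 from influenza A is expressed in budding yeast, where it slows growth. Cells are switched from glucose to 2% galactose medium (pH 6.0, -URA), treated with compound, and growth recovery is read at OD600.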
RE007 growth inh = less growth of the S. pombe RE007 Vpr strain | S. pombe RE007 Vpr strain, BacTiter-Glo ATP luminescence, 24 h | Potency, µM (titrated, usually from 92.2 µM), hits mostly inhibitors | AID 651644 | hit rate 0.21% among 360,000; active = well fitted falling curve with a large enough effect; inconclusive = small, poorly fitted or top-dose-only effect; inactive = no such curve, though single readings can be large or run the other way; also: nearly all actives have a fitted effect of over 50% in size
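Fission yeast RE007 carrying one integrated HIV-1 vpr copy, seeded at OD 0.01 in PMG+AL medium with 23 nL pinned compound. Grown 24 h at 30 degrees; viability read by BacTiter-Glo luminescence after 5 min.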
Pf growth 48h = P. falciparum growth inhibition at 48 hours (one generation). P. falciparum luciferase growth in erythrocytes, 48 h. Potency, µM (top dose mostly 28.7 µM), usual class: inhibitors. hit rate 5.9% among 310,000. AID 504832; active = well fitted inhibition curve with a large enough effect; inconclusive = small, poorly fitted or top-dose-only effect, or another doubt; inactive = no such curve, though single readings can be large or run the other way
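Erythrocytes infected with P. falciparum carrying an integrated firefly luciferase reporter (2% hematocrit, 0.1% parasitemia final) were exposed to compounds in RPMI 1640 with 0.5% Albumax at 37 C, 5% CO2. Growth inhibition was scored as reduced luminescence.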
Pf growth 96h = inhibits malaria parasite growth, 96 h; P. falciparum luciferase reporter growth, 96 h; Potency, µM (titrated, usually from 28.7 µM), most hits filed as inhibitors; hit rate 6.9% among 320,000; active = well fitted inhibition curve with a large enough effect; inconclusive = small, poorly fitted or top-dose-only effect, or another doubt; inactive = no such curve, though single readings can be large or run the other way
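Cell-based qHTS: luciferase-tagged P. falciparum in erythrocytes (2% hematocrit, 0.05% parasitemia final) incubated with compounds for 96 hours, 37 C, 5% CO2; luciferase detection reagent then added and luminescence measured.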
Large screens that a line does not name were inactive. Unless noted, calls follow the shape of the full dose curve.

COc1ccc(-c2cc(C(=O)NCC(c3ccccc3)N(C)C)c3ccccc3n2)cc1OC (configuration not stated)	Pf growth 48h 10.4µM, Pf growth 96h 9.28µM
CN(Cc1cccc(Cl)c1Cl)C(=O)CCNC(=O)c1ccco1	none (no result: NS1 function inh, Pf growth 48h, Pf growth 96h)
N#Cc1ccc(Oc2nc(Nc3ccc(F)cc3)nc(N3CCCC3)n2)cc1	Pf growth 96h 4.15µM (no result: Pf growth 48h)
O=C(O)C(Cc1cn[nH]n1)=NO	none (no result: RE007 growth inh)
Cc1cccc(N2CCN(C(=O)c3cc(S(=O)(=O)N4CCOCC4)cn3C)CC2C)c1 (configuration not stated)	none
C[C@@H]1C=C(C(=O)N2CCN(Cc3ccccc3)CC2)O[C@H](OCc2ccc(CO)cc2)C1	none
CN(C)C(=S)SCCn1c(N)nc(N(C)C)nc1=O	none
CCC(C)Sc1cc(C)c(C#N)c2nc3ccccc3n12 (configuration not stated)	Pf growth 48h 8.3µM, Pf growth 96h 2.9µM
O=C(COc1ccc(Br)cc1)Nc1cc(S(=O)(=O)N2CCCCC2)ccc1N1CCCCC1	Pf growth 96h 1.9µM
Cc1cccc([C@@H]2[C@@H]3C(=O)N(Cc4ccccc4)C(=O)[C@@H]3[C@]3(Cc4ccc(Cl)cc4)C(=O)N(c4ccc(Br)cc4)C(=O)N23)c1	NS1 function inh inconclusive, Pf growth 48h inconclusive, Pf growth 96h 8.3µM
CCOc1ccc(C(=O)NC(C(=O)N2CCC2)C(C)C)cc1 (configuration not stated)	none (no result: NS1 function inh)
CN1CC=C(/C=C/c2ccc(-c3ccccc3)cc2)CC1	Pf growth 48h inconclusive, Pf growth 96h 13µM
CC(Oc1ccccc1)C(=O)Nc1ccc(S(=O)(=O)N2CCOCC2)cc1 (configuration not stated)	none
Cc1ccc(CNC(=O)N2CCN(S(=O)(=O)c3ccccc3)CC2)cc1	none
COc1ccccc1-c1ocnc1C(=O)N1CCN(S(=O)(=O)c2ccc(NC(C)=O)cc2)CC1	none
O=C(Cc1c(C(=O)O)[nH]c2ccccc12)Nc1ccc2c(c1)OCO2	Pf growth 48h inconclusive, Pf growth 96h 13µM
COCCCNC(=O)C1CCC(=O)N1Cc1ccccc1Cl (configuration not stated)	Pf growth 96h 12µM
COC(=O)C/C=C/[C@@H](C)[C@@H](/C=N/OC[C@H]1O[C@H](c2ccccc2)C=C[C@@H]1Oc1ccc(OC)cc1)NS(=O)(=O)c1ccc(C)cc1	Pf growth 48h 11.7µM, Pf growth 96h 7.38µM (no result: RE007 growth inh)
O=C(COC(=O)c1cncc(Br)c1)NC1CCCC1	none (no result: NS1 function inh)
C=CCn1c(=O)c2ccc(C(=O)NCc3ccccc3)cc2n(Cc2ccc(C)cc2)c1=O	Pf growth 96h 2.3µM
CC(=O)c1ccc(NC(=O)c2ccc3nc(-c4ccco4)c(-c4ccco4)nc3c2)cc1	Pf growth 48h 12µM (no result: Pf growth 96h)
O=c1[nH]c2c(c(=O)[nH]1)OCN(Cc1ccccc1)C2	none (no result: SARS PLpro yeast, NS1 function inh, Pf growth 48h, Pf growth 96h)
COc1ccc(OC)c(CN2C(=O)c3ccccc3C2c2nnnn2Cc2ccccc2)c1 (configuration not stated)	none (no result: SARS PLpro yeast, NS1 function inh, Pf growth 48h, Pf growth 96h)
CC1(C)CC(=O)C2=C(C1)OC(N)=C(C#N)C2C#Cc1ccccc1 (configuration not stated)	RE007 growth inh 5.62µM, Pf growth 48h inconclusive, Pf growth 96h inconclusive
CCN(CC(=O)Nc1c(F)cccc1F)C(=O)C1CCN(c2ncnc3sc(C)c(C)c23)CC1	Pf growth 48h 10µM, Pf growth 96h inconclusive (no result: NS1 function inh)
COc1cc(C2SCCCCCCCCCCSC(c3ccc(O)c(OC)c3)SCCCCCCCCCCS2)ccc1O (configuration not stated)	none (no result: SARS PLpro yeast, RE007 growth inh, Pf growth 48h, Pf growth 96h)
CCOc1ccccc1N1CCN(C(=O)c2c(-c3c(F)cccc3Cl)noc2C)CC1	none (no result: SARS PLpro yeast, NS1 function inh, Pf growth 48h, Pf growth 96h)
COc1cc(C=C2C(=O)NC(=O)NC2=O)ccc1OS(=O)(=O)c1ccccc1[N+](=O)[O-]	Pf growth 96h inconclusive
Cc1cccc(NC(=O)c2cc(S(=O)(=O)N(C)c3ccc(F)cc3)ccc2Cl)n1	Pf growth 48h 0.329µM, Pf growth 96h 0.37µM (no result: SARS PLpro yeast, NS1 function inh)
CCOc1ccc(NC(=O)C2CCN(S(C)(=O)=O)CC2)cc1	Pf growth 96h 12µM
